Screening data deposited in PubChem by National Center for Advancing Translational Sciences (NCATS).
An excerpt weighted towards active compounds, which were near 7.9% of everything screened.
HCV inh: HCV inhibition; Huh7.5.1 HCVcc-Cre infection, luciferase reporter, 44 h; Potency, µM (series often up to 41.8 µM), for the others: top-dose activity change, negative = inhibition, hits mostly inhibitors; 340,000 tested, 3.4% active; AID 651820; active = well fitted inhibition curve with a large enough effect; inconclusive = small, poorly fitted or top-dose-only effect, or another doubt; inactive = no such curve, though single readings can be large or run the other way; also: potency is read from the fitted curve at half-maximal effect
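Whole-lifecycle infectious HCVcc-Cre system; cells 1,000/well, compound then virus (~0.5 moi) added 4 h after plating, 44 h culture. Luciferase read 15 sec following 15 min substrate incubation, room temp.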
MARV entry inh: inhibitors of Marburg virus binding or cell entry. Marburg virus pseudotyped entry inhibition, cell reporter. Potency, µM (doses to about 37.8 µM), for inactives: top-dose activity change, negative = inhibition, hits mostly inhibitors. 300,000 tested, 1.8% active; calls by dose curve; tested in HEK293 cells; also: potency is read from the fitted curve at half-maximal effect
HCMV inh: inhibitors of human cytomegalovirus; HFF cells, HCMV-luciferase reporter, 72 h; active compounds read low; 410,000 tested, 4.5% active; activity change, negative = inhibition, % at 57.5 µM; in the data active = activity change below about -60%; inconclusive = no clear call, values can overlap the other calls; inactive = above about -39%
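Human foreskin fibroblasts infected with luciferase-reporter HCMV at MOI 1 PFU/cell, compounds at two doses. Luciferase measured 72 h post infection; normalized to buffer-only basal and Salinomycin (10uM) controls.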
LASV entry inh: blocks Lassa virus binding to or entry into cells; Lassa virus pseudotype entry inhibition, cell reporter; Potency, µM (series often up to 37.9 µM), inactives show at the top dose activity change, negative = inhibition, hits mostly inhibitors; 300,000 tested, 1.2% active; AID 540256; calls by dose curve; tested in HEK293 cells; also: potency is read from the fitted curve at half-maximal effect; nearly all actives have a fitted effect of over 50% in size
FMDV inh: antivirals against foot and mouth disease virus | AID 1159524 | Potency, µM (top dose mostly 57.9 µM), for the others: top-dose activity change, negative = inhibition, usual class: inhibitors | 410,000 tested, 1.2% active | FMDV antiviral cell-based qHTS; calls by dose curve; tested in HEK293T cells; also: read-out not given here; potency is read from the fitted curve at half-maximal effect; nearly all actives have a fitted effect of over 45% in size
* marks the source's active call; other numbers are inactive results; ? = inconclusive; . = no result given; ! = not confirmed by another sample; [ ] = dose if it differs, or a comment. % is scaled to controls: 0 for no effect and ±100 for the full control effect.

SMILES	HCV inh	MARV entry inh	HCMV inh	LASV entry inh	FMDV inh
O=C(c1cccc(S(=O)(=O)N2CCOCC2)c1)N1CCN(c2ncccn2)CC1	.	.	33	.	-11%
CN(C)c1ccc(C(=O)NCc2ccc3c(c2)CCN3C(=O)c2ccccc2)cc1	.	.	-35	2%[46.1 µM]	-12%
COc1ccc2c(C)cc(SCn3nnc4ccccc4c3=O)nc2c1	-4%	-2%	-65*	-3%	-15%
CC(C)N1C(=O)C(=O)N(CC(=O)N2c3ccccc3CC2C)C1=O (stereo unspecified)	.	.	-25	.	-24%
CSc1ncc(Cl)c(C(=O)Nc2ccccc2[N+](=O)[O-])n1	4%	13%	54	14%	-3%
Cc1ccc(Cl)cc1N1CCN(C(=O)Cc2c(C(=O)O)c(C)cn2C)CC1	.	.	2	1%[46.1 µM]	-13%
CCN(CC)CCCNC(=O)c1cc(-c2ccccc2)c(N2CCCCC2)s1	6.3µM*	?	-18	16µM*	?
CCC(=O)c1ccc(OCC(O)CN(C)C2CCCCC2)cc1 (stereo unspecified)	?	?	25	2%	0%
CC(C)(C)C1=CC(=O)C(=O)C(C(C)(C)C)=C1	?	-20%	.	?	28µM*
Cc1ccc2c(CC(=O)N3CCOc4ccc(CN5CCOCC5)cc4C3)cc(=O)oc2c1	.	.	.	.	1%
COc1ccccc1NC(=S)Nc1cccc2cnccc12	10µM*	?	-79*	-2%	?
C=C1CCC[C@]2(C)C[C@H]3OC(=O)C(CNCC(OC)OC)[C@H]3CC12 (stereo partly specified)	4%	4%[46.1 µM]	-30	20%[46.1 µM]	-12%
CN(C)c1ccccc1C(=O)c1ccccc1N(C)C	4µM*	?	75	-6%	83%
COc1ccc(OC)c(C(=O)c2coc3ccc(OC(C)=O)cc23)c1	-7%	?	-20	11µM*	12%
NC(=O)CSc1nc2cc(Cl)ccc2c(=O)n1C1CCCCC1	11µM*	?	-14	19%[46.1 µM]	-20%
O=C(N/N=C/c1ccc[nH]1)c1ccc(COc2cccc3cccnc23)cc1	0.79µM*	?	-97*	?	8.9µM*
COC(=O)c1ccc(-n2ccnc2)cc1	15%	-1%[46.1 µM]	-28	0%	-8%
COc1ccc(S(=O)(=O)N2CCCCC2)cc1NCC(=O)Nc1ccc(C)cc1	?	-2%[46.1 µM]	1	?	-29%
Cc1ccc(Nc2nnc(-c3ccc(N4CCOCC4)c([N+](=O)[O-])c3)c3ccccc23)cc1	25µM*	?	-89*	?	-16%
CC1CCC(=NO)C(=NO)C1 (stereo unspecified)	-55%	-6%	-36	?	-8%
COc1cc(NC(=O)COc2cc(O)c3c(c2)OC(C)(C)CC3=O)cc(OC)c1	2.8µM*	.	-3	.	-33%
CC(=O)c1c(C)[nH]c(C(=O)CSc2ncnc3sc(-c4ccccc4)cc23)c1C	?	?	-77*	-1%	0%
CCCCN(C=O)c1c(CC)nc2ccc(C(=O)NCCN(C)C)cn12	.	.	8	.	-6%
COc1cccc(OC)c1C(=O)Nc1cccc(S(=O)(=O)Nc2ccccc2Cl)c1	-2%	.	0	.	-2%
CC(C)[C@@H]1CC[C@@H](C)CC1=O	.	.	.	.	-6%
SMILES	HCV inh	MARV entry inh	HCMV inh	LASV entry inh	FMDV inh
COc1cccc(-c2cc(C(=O)NCCc3ccc(OC)c(OC)c3)no2)c1	.	12%[46.1 µM]	7	3%[46.1 µM]	-18%
CCc1cc([N+](=O)[O-])cc(CC)c1N	11µM*	5%[46.1 µM]	-20	10%	-23%
COc1cccc2c(SCC(=O)N/N=C/c3ccc(O)cc3O)cc(C)nc12	?	?	59	?	?
COC(=O)c1cn(NC(=O)c2cc([N+](=O)[O-])ccc2F)c(=O)c2ccccc12	?	?	-97*	?	32µM*
O=C(CCNC(=O)C1CCN(S(=O)(=O)c2ccccc2)CC1)NCc1ccccc1Cl	0%	-3%[46.1 µM]	0	1%[46.1 µM]	-3%
O=C(Nc1ccc(F)cc1F)c1ccc2c(O)c(S(=O)(=O)c3ccc(Cl)cc3)c(=O)[nH]c2c1	.	.	-5	-3%[46.1 µM]	-9%
O=C(Nc1cccnc1)c1ccc(-c2ccccc2)cc1	?	.	1	.	40%
O=C(O)c1ccc(N/N=C/c2ccc3nccnc3c2)cc1	21%	.	-78*	.	7.1µM*
COc1ccc(CNC(=O)c2cc(C3CC3)nc3c2cnn3C(C)C)cc1OC	?	.	-30	.	?
